# Counter-ions that a name gives are not always drawn. ± gives the standard deviation of the averaged measurements.
# Tested on: Escherichia coli ATCC BAA-2469
# Assay: percent growth inhibition of drug + antibiotic vs DMSO control; higher = more growth inhibition
# Protocol: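 Prestwick drugs tested at 20 uM and 7 uM with an antibiotic at 0.125x MIC (16 mg/L when MIC >128 mg/L) against E. coli ATCC BAA-2469 (NDM-1) in CAMHB, 384-well plates, duplicate runs. Percent growth inhibition was computed from OD600 (24 h minus 0 h) relative to DMSO wells. Drug + DMSO-only wells are also given. […]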
# [1] = antibiotic (0.125x MIC): ciprofloxacin, 7 µM
# [2] = antibiotic (0.125x MIC): ciprofloxacin, 20 µM
# [3] = antibiotic (0.125x MIC): gentamicin, 7 µM
# [4] = antibiotic (0.125x MIC): gentamicin, 20 µM
# [5] = antibiotic (0.125x MIC): meropenem, 7 µM
# [6] = antibiotic (0.125x MIC): meropenem, 20 µM
structure (smiles),measurement,setting,value
Cc1nnc(NS(=O)(=O)c2ccc(N)cc2)s1 [Sulfamethizole],percent growth inhibition,[1],9.62 ± 10%
same,percent growth inhibition,[2],4.47 ± 6%
O=c1[nH]c(=O)n([C@H]2C[C@H](O)[C@@H](CO)O2)cc1C(F)(F)F [Trifluridine],percent growth inhibition,[1],4.99 ± 6.6%
same,percent growth inhibition,[2],25.5 ± 3.5%
same,percent growth inhibition,[3],6.11 ± 0.34%
Nc1ccn([C@@H]2O[C@H](CO)[C@@H](O)C2(F)F)c(=O)n1 [Gemcitabine],percent growth inhibition,[1],23.1 ± 11%
O=C1c2c(O)ccc(O)c2C(=O)c2c(NCCNCCO)ccc(NCCNCCO)c21 [Mitoxantrone dihydrochloride],percent growth inhibition,[1],6.59 ± 1.5%
same,percent growth inhibition,[2],52.9 ± 1.9%
COC(=O)N/N=C/c1c[n+]([O-])c2ccccc2[n+]1[O-] [Carbadox],percent growth inhibition,[1],35.21 ± 0.15%
same,percent growth inhibition,[2],68.9 ± 6.1%
same,percent growth inhibition,[3],46.5 ± 17%
same,percent growth inhibition,[4],85 ± 3.9%
same,percent growth inhibition,[5],39.9 ± 16%
same,percent growth inhibition,[6],78.3 ± 7.7%
CO[C@H]1/C=C/O[C@@]2(C)Oc3c(C)c(O)c4c(O)c(c5c(nc6cc(C)ccn65)c4c3C2=O)NC(=O)/C(C)=C\C=C\[C@H](C)[C@H](O)[C@@H](C)[C@@H](O)[C@@H](C)[C@H](OC(C)=O)[C@@H]1C [Rifaximin],percent growth inhibition,[2],99.44 ± 0.47%
same,percent growth inhibition,[3],68.8 ± 13%
same,percent growth inhibition,[5],94.7 ± 4.2%
same,percent growth inhibition,[6],99 ± 1.7%
CO[C@H]1/C=C/O[C@@]2(C)Oc3c(C)c(O)c4c(O)c(c(/C=N/N5CCN(C6CCCC6)CC5)c(O)c4c3C2=O)NC(=O)/C(C)=C\C=C\[C@H](C)[C@H](O)[C@@H](C)[C@@H](O)[C@@H](C)[C@H](OC(C)=O)[C@@H]1C [Rifapentine],percent growth inhibition,[2],99.9 ± 4.6%
same,percent growth inhibition,[6],96.3 ± 5.3%
CO[C@H]1/C=C/O[C@@]2(C)Oc3c(C)c(O)c4c(c3C2=O)C2=NC3(CCN(CC(C)C)CC3)NC2=C(NC(=O)/C(C)=C\C=C\[C@H](C)[C@H](O)[C@@H](C)[C@@H](O)[C@@H](C)[C@H](OC(C)=O)[C@@H]1C)C4=O [Rifabutin],percent growth inhibition,[3],86.11 ± 0.8%
same,percent growth inhibition,[4],114 ± 20%
same,percent growth inhibition,[5],97.8 ± 1.9%
same,percent growth inhibition,[6],111 ± 12%
Oc1c(Cl)cc(Cl)c2cccnc12 [Chloroxine],percent growth inhibition,[3],40 ± 13%
same,percent growth inhibition,[4],112 ± 19%
Cc1c(N(C)C)c(=O)n(-c2ccccc2)n1C [Amidopyrine],percent growth inhibition,[3],0.636 ± 5.5%
CCN(CC)CCNC(=O)c1cc(Br)c(N)cc1OC [Bromopride],percent growth inhibition,[3],1.42 ± 2.4%
O=C1CN(/N=C/c2ccc([N+](=O)[O-])o2)C(=O)N1 [Nitrofurantoin],percent growth inhibition,[3],6.28 ± 5.3%
same,percent growth inhibition,[5],2.1 ± 2.9%
COc1ccccc1OCC(O)CO (stereo not drawn) [Guaifenesin],percent growth inhibition,[3],2.34 ± 2.3%
same,percent growth inhibition,[5],-4.21 ± 1.2%
O=C(Nc1ccc([N+](=O)[O-])cc1Cl)c1cc(Cl)ccc1O [Niclosamide],percent growth inhibition,[3],10.1 ± 2%
CCOC(=O)c1ccc(OC(=O)CCCCCNC(=N)N)cc1 [Gabexate mesilate],percent growth inhibition,[3],4.82 ± 3.7%
Nc1nc(=S)c2ncn([C@@H]3O[C@H](CO)[C@@H](O)[C@H]3O)c2[nH]1 [Thioguanosine],percent growth inhibition,[5],34.2 ± 1.9%
same,percent growth inhibition,[6],81.6 ± 9.8%
CCCCCCCCCCCCCCCC[N+](C)(C)CCN(Cc1ccc(OC)cc1)c1ncccn1 [Thonzonium bromide],percent growth inhibition,[5],-2.72 ± 5.5%
same,percent growth inhibition,[6],34.1 ± 20%

# — the supplement of paper PMC6658780
